The text below walks through data of the supplement of paper PMC10681739.

The full ranking holds about 2,700 sequences; the median of “arbitrary fluorescence units” is about 4,100, and the highest 2% start at about 54,000. What follows is part of a selection rich in the highest values, with near analogues and random picks from the rest.

For this test, the target named is T1, ETS1 (UniProt P14921).
T1 sequence: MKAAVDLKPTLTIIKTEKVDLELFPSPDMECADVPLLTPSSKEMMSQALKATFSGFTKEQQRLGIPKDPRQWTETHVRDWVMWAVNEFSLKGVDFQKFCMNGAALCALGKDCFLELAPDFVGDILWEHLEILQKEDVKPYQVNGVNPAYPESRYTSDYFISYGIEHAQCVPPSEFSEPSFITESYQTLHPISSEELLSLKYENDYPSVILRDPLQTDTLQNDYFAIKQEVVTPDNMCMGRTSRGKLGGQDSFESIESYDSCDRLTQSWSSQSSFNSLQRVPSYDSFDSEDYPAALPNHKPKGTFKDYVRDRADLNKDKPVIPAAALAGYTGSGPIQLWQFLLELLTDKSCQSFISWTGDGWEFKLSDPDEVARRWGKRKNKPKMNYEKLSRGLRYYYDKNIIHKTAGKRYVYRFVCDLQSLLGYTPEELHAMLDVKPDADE
As to the kind of experiment: ETS1 binding intensity (PBM fluorescence) (arbitrary fluorescence units); higher = stronger binding. The note with it: ETS1 concentration 10 nM. As to the method:
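gcPBM on wild-type 36-bp genomic probes with two neighbouring ETS1 sites (4-24 bp apart). Recombinant human ETS1 (10 nM) was detected with anti-ETS1 antibody fluorescence. Values are medians over 3 replicate spots. The probes sit in constant array flanks that are not printed.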
GCCGGAGACTAGCTTCCGCTTCCGGTGTGAGCGGCC: the ETS1 binding intensity amounted to 26200.

For CGGCGGCTGCCGGAAAGCCACTTCCGGCCTGCTCCA, the ETS1 binding intensity was 25400. For the sequence ACAACTTCCGGCTGTAAAGATGGCGGCTTCCTAGTG, the ETS1 binding intensity came out at 96400.

Consider GAGCACGACTTCCGGCCTGAAAAGGAAGTCTCCTCC, for which the ETS1 binding intensity was determined as 89000. The sequence GGACCGGAAGTGCCTCCTGCGGAGGCAGGAAGTCCC had an ETS1 binding intensity of 58700. The sequence CACCCATTTTCACTTCCGCTTCCGGTTGTCACAGGC displayed an ETS1 binding intensity of 26500.

In turn, AGGAGGAATGGCAGGAAGAGGAAGTGAAACCGACAA came in with an ETS1 binding intensity of 1690. Turning to GGATCAGGAAGTCACGACATGGCGACCATCCTGGCT, the ETS1 binding intensity was determined as 1720. In turn, GGACAGGGACCGGATGGGAGGGGAAGTCGATGCTTG registered an ETS1 binding intensity of 3430. CTGATAGGGGAAGTGGGAGTTGACAGGATGGTTTAA yielded an ETS1 binding intensity of 424. As to CGGGACCGGAAGTGACGCAGAGAAGTTTCCGGGACT, the ETS1 binding intensity worked out at 56800. To TCCTCCTCACTTCCGCCGGAGCGGAAACGGTGAGGA belongs 31200; to AACCAACAACTTACTTCCTTCCGGGTTTGGTGCAGA, 5690. To AGCATTCCACTTCCTGTCTTGATTCCTGTATTAGAG belongs 62700; to GCAGGAGACGGAAGATGCATGGGTTTCCTGGCGCGC, 424. In turn, TTCCGACCGGAAGTGAGAAGAGGAGGAAGTTGGCTG yielded an ETS1 binding intensity of 64200. The sequence GGTGCTCACGGATGCTACGCTTGTTCCTGTCTCCTC had an ETS1 binding intensity of 370. With GGGAGGCGGAAAGGGGCGGGACCACTTCCGGCCTAG, the ETS1 binding intensity is 22100. Regarding TTCACCCCACCACTTCCTCATCCTGATCTCAGCTCA, the ETS1 binding intensity was 2880.

In turn, GCCCCACTTCCCTCCCGCGGTCACACTTCCGGCGGC registered an ETS1 binding intensity of 12500. As to CTGTCACACAGGAAGACCACACAGGAAGACCAGGTG, the ETS1 binding intensity stood at 1320. The result for GCCCTTCCGGTTATTTCCCTTCCTGTTTGTCTGCCT reads 48700; that for ATGCAGAAAGTGGGAAGTGAGGAAATGAGGGCAGCG, 232; that for CCCTCCCCTTCCTGCCTGCCCTTCTTCCGGGGCACC, 8020. To TGAGCTATTTGACTTCCGGTTTCCTGCCCCATTTAA belongs 63200.

In the case of CCTCCCGGAAGCCGCTGGCCCGCGCCGGAAAAGGTG, the ETS1 binding intensity worked out at 7300.

ACAGCTTCCGGTTTTGCAAGACAATGCTTCCTTCTC returned an ETS1 binding intensity of 87800. As to AACGTCCAGGAGGAAGTCAATTTCCTGGCCCTCAAT, the ETS1 binding intensity is 5100. ACCCGGAAGCGCTTCACCCAGCCTGAGCGGAAGAAC: the ETS1 binding intensity came out at 5640. Take GGGGCCGGAAGCTTTCGGATAACAACTTCCGCTCGG: the ETS1 binding intensity came out at 20100. To TATTCAAAGCCCACTTCCTTCCTGTAGCATTCATTC belongs 6220; to AAGACTTCTACTTCCGGAGACTTCCTCATGCCATGC, 33400. As for CGGCGTCAGCGGAACGGGCGGCTTCCGGCCGCGGCG, the ETS1 binding intensity was 8120.

The sequence TGCTAAACTTCCCTGGGCCCCATCAGGAAATGTGAA had an ETS1 binding intensity of 185.

GCGCCGGAAGCAGAGACGCGTTTCGGGAGGAAGGTG yielded an ETS1 binding intensity of 3580. Regarding CCTACAATTCCTGTTTTGGAGACCGCTTCCGGCAGC, the ETS1 binding intensity was 3700. Turning to CCCAGCTAAAGGAAGTCTGGCACTTCCTCTCCTCAA, the ETS1 binding intensity was determined as 2990. To GCTTGGCAGTCAGGAAGGACTTCCTGTTTCTGCTTC belongs 14400; to AGAAGCACACAAGGAAGTGTTTCCGGGACAGAGGGT, 9030; to CGGACCGGAAGTTGGGGTGACGCAATTTCCGGCGCG, 54200. In turn, TCAATTTCTCATTTCCCTGGAGGAAGCCCATAAAGT displayed an ETS1 binding intensity of 217. In turn, GAGCGGAAGTGGAAAAGACTAACTTCCGGCCTCGGG registered an ETS1 binding intensity of 30600. The result for AGCCCCACCATTTCCTGTGACTTCCTGGAGCCTGGC reads 25600; that for GAGAACTTCCGGCTGCAGTACAACCATTTCCGGGCT, 68300. The result for GCGGCTTGGGCCTTCCGGCTTTCCGTCCGCCGCGGC reads 7060.

For TATCTCCTTCCTGTGTAGCATTGACTTTCCTGTCAG, the ETS1 binding intensity stood at 14100. As for CACGGTGATTTCCTGTAAACAACAGGAAATGTACAG, the ETS1 binding intensity came out at 22700.

For the sequence ATCACCAGCCTTCCTGTGGGACCGGAAAGGCAGTAG, the ETS1 binding intensity was 2720. The sequence AGCATCTGCTGGGGGAAACGGAAGCAGCCCAGATGG registered an ETS1 binding intensity of 774. Sequence CAACAGGAAATACATACCTGTCCTGAGAGGAAGCAC returned an ETS1 binding intensity of 7320.

As to TAGTCCTGAAACTTCCTCTGCTTCCTCCTCCTGCCC, the ETS1 binding intensity was 2700. The sequence GGAAAGACGGCAGGAAATGGGGAAGTGGGAGGGAGA registered an ETS1 binding intensity of 6220. AAAGCGCATTGCGGATGGCAATTCCGGTGCGTCATT returned an ETS1 binding intensity of 732. In the case of TCGGACCGGAAGGAGTTGTTGGCGCTTCCGGTGGCC, the ETS1 binding intensity is 15900.

In the case of ATTTGAAGAGCCAGGAAGGAGGAAATGCAGAGTGCA, the ETS1 binding intensity amounted to 287. TGCGCCCCGTGCTTCCTGCCATCCTGTGCTCTCTGC: the ETS1 binding intensity amounted to 9740. Sequence TCCTCTTTCCGTTGTGAGCACCCTGCATCCTGGTGG came in with an ETS1 binding intensity of 3800. In the case of TCCACTCTGCGGAAGCCACGTTCATCCTGCCCTGCC, the ETS1 binding intensity is 586. To GCTCCACCTTCCGGCCCATGGACACGGATGCCGAGG belongs 16100; to TCTCGACTTCCGGTTCACCCAGCATTTCCTCTTCCC, 103000; to GACAGTTTCCTCTTTCACACTAGAATATCCTGTTGT, 10900. To TGTGATGTTTCCTCTTGCTGTGGTTTCCTGTCATGG belongs 4090. The sequence CGTGAGCGGAAGCGGCGCCATTCGTCTTCCGAGCGC displayed an ETS1 binding intensity of 6670. Turning to ACAGCATCCGGAGCGCCGACGCGGGACCGGAAGTGA, the ETS1 binding intensity amounted to 26000. To GCCGCCGCGTACTTCCGGCCGGAAGAAAGGGCGGGC belongs 65400. As for GGTGTTCCGGACCCGCGCGGTGCGGGGAGGAAGGCC, the ETS1 binding intensity is 1700. For the sequence TCATCTCTCCTGCAGGAAGGAAGTCCTGCCTCCCAC, the ETS1 binding intensity came out at 315. TATGTATTTCCTTATTGCAAAGGGCGGAAACGTGTA showed an ETS1 binding intensity of 3980. AGTCTAGTTGCCAGGAAACAGGATGTGGGAGGGACA came in with an ETS1 binding intensity of 3800.

As to CTTAGTTTCCTCTGGCGATGCTAAAGAGGAAGTTAC, the ETS1 binding intensity amounted to 2440. On to CATTTACCACTTCCTGAGGTCATTTCCTGTTTTCTT, for which the ETS1 binding intensity stood at 25800. As for GTTACTTCCTCTCCCCAGGTCTCTCGGTTTCCTCAT, the ETS1 binding intensity is 23600.

In the case of CGGCGGAAGGAGCGGGCGGCGTGAGCGCTTCCGCCG, the ETS1 binding intensity amounted to 811. As for CAGGCCGGAAGTACGTGAGAGGAGACTTCCGGCCAC, the ETS1 binding intensity was 31200. In the case of ATGTAAAGAGGAAGTGACTCATTCTTCCTGGTGGTG, the ETS1 binding intensity is 3720. To AGCAGGAAGGACCTCAGTCCTCCAGTGCGGATGCTG belongs 207; to TTTTATTTCCGGTTCTGAGGACGCCGCGGAAGCGGG, 78400. TGAAGACGGAAACCTGAGAACACCATTTCCTGTGCT: the ETS1 binding intensity stood at 4470.

Consider CACCACTTCCTGTTTCTGAGTCATCAGGAAGGTAAT, for which the ETS1 binding intensity was 58900.

As to CCCACTTCCTGCCTCACCCTGAAGATCTTCCGGGCA, the ETS1 binding intensity was 56900. To ACCAGGGCTGCTTCCTCACATTTCCGGTCCTGAAAA belongs 27700; to TCCTGCCTCAGGATGCCGGGGGAGGAAGAGGAGCGG, 258. In turn, GATGACCTGCCATTTCCCCAGGAAAGCTGAGACCCC came in with an ETS1 binding intensity of 201. The result for TGTAGGAGCTTCCTTGCAGCCTCAGGATGCCGAATT reads 517; that for CGGGCGGAAAGGGAGCTAGAGCATTCTGGGAAATGG, 178; that for TTTCTGTCCGTTTCCGACAAACTTCCCGCGCTCTTC, 2630. As to TTATTCTGTTTCCGGCAGTTTTACTTCCGTTTGTTT, the ETS1 binding intensity was determined as 15900. To CGTCCCACATCCGCCGACACGCCCCTTCCGGCCTAA belongs 20000.

On to TCCGCGTCCCCACATCCTCCGGATGCCCAGCGGTTG, for which the ETS1 binding intensity was found to be 1980. On to CTTCCACATCTTCCTGCAGAGCATCCTGTCTGTGCA, for which the ETS1 binding intensity is 4230. Turning to TTCTTGGCCACATCCGTCTCCCGGAACTGCTCCTTC, the ETS1 binding intensity turned out to be 8980.

AACCACTTCCGGTGAGTAGCTTCTACTTCCGGAGAC registered an ETS1 binding intensity of 135000. The sequence ACCGCCCGGAAGTGACGCGCCCGCGCATCCGGCCAC yielded an ETS1 binding intensity of 19800. CCTGGCCGGAAACTGAGCCGTTCACTTCCGCCACCA showed an ETS1 binding intensity of 14000. For the sequence CGCCATACCTGGCTTCCGCTTCCGGTGGCTTCTCGT, the ETS1 binding intensity turned out to be 28200. In the case of TGCCCTGCCTGCTTCCTCCCTTCCTTTCAACCCCAA, the ETS1 binding intensity amounted to 2350.

Turning to CGAGGCGGTCGCGGAAGTAGAGGAAGCCTTCGCGGT, the ETS1 binding intensity worked out at 686.

AGCAACTTCCGGTGCGCTTAGCGTTACTTCCGGCGC displayed an ETS1 binding intensity of 116000. The result for TGTTTACTTCCGGCTTTTCGCCTAATTCCGGCGGCC reads 55000. GCCCACATCCGGCCCCTCCTTGCCCCGGAACCTCCT yielded an ETS1 binding intensity of 70100.

For the sequence GTAATACTTCGGGGAAATGCAGGATGCAGCTGCTGC, the ETS1 binding intensity was 243. In turn, CCCCACATCCGGTGCGGCGACGCCACTTCCGCCCAC showed an ETS1 binding intensity of 78100. In turn, TCGGCCACTTCCGGCGCGCGGGGCGGAAAGCGGGCG displayed an ETS1 binding intensity of 75800. To ATCTCACCTTCCTGGTGTCTGGGCTTCCGCAGCTTC belongs 662; to CTCGCAGGCTTCCCGGCTGCAACTTCCGGCGCATGC, 14600.
